{"source": "PubChem BioAssay (NCATS)", "note": "Records with an inconclusive call do not appear. Unmarked numbers belong to inactive results. Active and inactive are the calls of the source. Calls follow the shape of the dose curve; as a rule, active = well fitted cell-killing curve with a large enough effect; inconclusive = small, poorly fitted or top-dose-only effect, or effect the other way; inactive = no such curve, though single readings can be large or run the other way. Non-standard residues stand in square brackets, D forms with d. Residues, ends and D or L forms follow the SMILES beside them. *: point of attachment. Nva = CCC[C@H](N)C(=O)O; Cbz = O=C(OCc1ccccc1)*", "data": [{"experiment": "Quantitative High-Throughput drug screen in 47 multiple myeloma cell lines against the NCATS MIPE library collection: KMS28PE_JCRB cell viability assay (AID 1918983); also: nearly all actives have a fitted effect of over 35% in size; also: potency is read from the fitted curve at half-maximal effect", "details": "KMS28PE multiple myeloma viability, CellTiter-Glo ATP, 48 h; series mostly up to 45.8 µM; viability, % of DMSO control: at the top concentration", "text": "PI: Beverly A. Mock Ph.D.\nLaboratory of Cancer Biology and Genetics,\nCenter for Cancer Research, National Cancer Institute,\nNational Institute of Health, Bethesda, Maryland\nDrug resistance and disease progression are common in multiple myeloma (MM) patients, underscoring the need for new therapeutic combinations. […] We hypothesized that effective combinations would reduce MYC expression and enhance p16 activity. […] These preclinical data identify potentially useful drug combinations for evaluation in drug-resistant MM and reveal potential mechanisms of combined drug sensitivity.\nDescribed herein is the primary MIPE qHTS used to cherrypick compounds. Validated compounds were then further tested for potential synergistic activiy.\n[1] Peat TJ, Gaikwad SM, Dubois W, Gyabaah-Kessie N, Zhang S, Gorjifard S, Phyo Z, Andres M, Hughitt VK, Simpson RM, Miller MA, Girvin AT, Taylor A, Williams D, D'Antonio N, Zhang Y, Rajagopalan A, Flietner E, Wilson K, Zhang X, Shinn P, Klumpp-Thomas C, McKnight C, Itkin Z, Chen L, Kazandijian D, Zhang J, Michalowski AM, Simmons JK, Keats J, Thomas CJ, Mock BA. Drug combinations identified by high-throughput screening promote cell cycle transition and upregulate Smad pathways in myeloma. Cancer Lett. 2023 Aug 1;568:216284. doi: 10.1016/j.canlet.2023.216284. Epub 2023 Jun 24. PMID: 37356470; PMCID: PMC10408729.\nSEQUENCE No. (e.g., 1, 2, 3, etc.); […] (e.g., Cells, Incubation, Reagent, etc.); VALUE and DESCRIPTION.\n1; Cells; 5 uL; white, solid bottom 1536-well Greiner assay plate.\n2; Compounds; 23 nL; Kalypsis pin tool (Wako USA) equipped with a 1536-well pin head to transfer to the assay plates.\n3; Incubation; 48 hours; 37C incubation.\n4; Reagent;5uL; CellTiter Glo (Promega).\n5; Detector; 425V; Luminescence; Viewlux PerkinElmer.\nNOTES (numbers refer to Sequence numbers above)\n1. The cell-based screening methods employed in this study were like those previously published. Briefly, the corresponding myeloma cell lines were screened in 1,536-well plates with 500 cells, 5-uL per well for inhibition of cell viability (assessed by measuring ATP levels with CellTiterGlo).\n2. NCATS MIPE 4.0 library of approved and investigational drugs were added using the Kalypsis pin tool. Wells treated with DMSO only for 100% viability and media only for 0% viability were used as controls.\n3. The assay plates were covered and incubated for 48 hours in a 37C, 5% CO2 incubator with controlled humidity.\n4. After 48 hours, CellTilter-GloTM luminescent substrate mix (Promega) reagent was added to the assay plate and plates we incubated for 5 min at room temperature.\n5. Signal was measured as median relative luminescence units on a ViewLux (PerkinElmer) multiplate reader.\n[1] Heske CM, Davis MI, Baumgart JT, Wilson K, Gormally MV, Chen L, Zhang X, Ceribelli M, Duveau DY, Guha R, Ferrer M, Arnaldez FI, Ji J, Tran HL, Zhang Y, Mendoza A, Helman LJ, Thomas CJ. Matrix Screen Identifies Synergistic Combination of PARP Inhibitors and Nicotinamide Phosphoribosyltransferase (NAMPT) Inhibitors in Ewing Sarcoma. Clin Cancer Res. 2017 Dec 1;23(23):7301-7311. doi: 10.1158/1078-0432.CCR-17-1121. Epub 2017 Sep 12. PMID: 28899971; PMCID: PMC6636827.", "units": {"viability, % of DMSO control": "%"}, "values": [{"smiles": "NC(=O)c1cccc(-c2cccc(OC(=O)NC3CCCCC3)c2)c1", "viability, % of DMSO control": 132}, {"smiles": "CC(=O)N1CCN(c2ccc(OCc3nn(C)c(C)c3-c3cccc4c(CCCOc5cccc6ccccc56)c(C(=O)O)n(Cc5cccnc5)c34)cc2)CC1", "Potency": "16.6 µM (active)"}, {"smiles": "N#Cc1c(C2CCNCC2)cc(-c2c(O)cccc2OCC2CC2)nc1N", "Potency": "26.4 µM (active)"}, {"smiles": "CCOC(=O)[C@@H](N)Cc1ccc(-c2cc(O[C@H](c3ccc(Cl)cc3-n3ccc(C)n3)C(F)(F)F)nc(N)n2)cc1", "Potency": "20.9 µM (active)"}, {"smiles": "Cc1coc2c1C(=O)C(=O)c1c-2ccc2c(C)cccc12", "Potency": "8.33 µM (active)"}, {"smiles": "O=C(NNC(=O)c1ccc(CNS(=O)(=O)c2ccc(F)c(Cl)c2)cc1)c1ccccc1", "viability, % of DMSO control": 129}, {"smiles": "CC(C)c1cc(C(C)C)c(CC(=O)NS(=O)(=O)Oc2c(C(C)C)cccc2C(C)C)c(C(C)C)c1", "Potency": "23.5 µM (active)"}, {"smiles": "O=C1NCCc2[nH]c(-c3ccncc3)cc21", "Potency": "4.69 µM (active)"}, {"smiles": "N=c1ccn2c(n1)O[C@H]1[C@@H](O)[C@@H](CO)O[C@H]12", "viability, % of DMSO control": 112}, {"smiles": "C[C@H](NCc1ccc2c(c1)nc(NC(=O)c1ccc(-c3cn[nH]c3)s1)n2CCc1ccccc1)C(C)(C)C", "Potency": "2.35 µM (active)"}, {"smiles": "Nc1ccc(C(=O)Nc2cccc(-c3nc(N4CCOCC4)c4oc5ncccc5c4n3)c2)cn1", "Potency": "26.4 µM (active)"}, {"smiles": "CC1(C)CC(O)CC(C)(C)N1[O]", "viability, % of DMSO control": 132}, {"smiles": "CC(Oc1ccc(O)cc1)(P(=O)(O)O)P(=O)(O)O", "viability, % of DMSO control": 131}, {"smiles": "O=C(O)CCCCCC(=O)NN=C1CCCC1", "viability, % of DMSO control": 127}, {"smiles": "O=C1c2c(O)cccc2[C@@H]([C@@H]2O[C@H](CO)[C@@H](O)[C@H](O)[C@H]2O)c2cc(CO)cc(O)c21", "viability, % of DMSO control": 121}, {"smiles": "O=C1NC(=O)C(=Cc2ccc3nccc(-c4ccncc4)c3c2)S1", "Potency": "0.372 µM (active)"}, {"smiles": "NC(=O)N1CCC(CC(=O)N2CCC([C@H]3c4ncc(Br)cc4CCc4cc(Cl)cc(Br)c43)CC2)CC1", "Potency": "18.7 µM (active)"}, {"smiles": "N#Cc1cc(NC(=O)Nc2nnc(-c3ccncc3)s2)ccc1-c1cn[nH]c1", "Potency": "16.6 µM (active)"}, {"smiles": "CC(=O)OCC(=O)[C@@]12N=C(C)O[C@H]1C[C@H]1[C@@H]3CCC4=CC(=O)C=C[C@]4(C)[C@@H]3[C@@H](O)C[C@@]12C", "viability, % of DMSO control": 127}, {"smiles": "C[C@@H](Oc1ccc2[nH]nc(C=Cc3cnn(CCO)c3)c2c1)c1c(Cl)cncc1Cl", "Potency": "4.18 µM (active)"}, {"smiles": "CC(C=CC1=C(C)CCCC1(C)C)=CC=CC(C)=CC(=O)Nc1ccc(O)cc1", "Potency": "21.5 µM (active)"}, {"smiles": "COc1cc(N2CCC(C(N)=O)CC2)ccc1Nc1nc(N)c(Cl)c(Nc2ccccc2S(=O)(=O)C(C)C)n1", "Potency": "0.743 µM (active)"}, {"smiles": "Nc1ncn([C@@H]2O[C@H](CO)[C@@H](O)[C@@H]2O)c(=O)n1", "Potency": "20.9 µM (active)"}, {"smiles": "CC(=O)ON=C1C(c2c(O)[nH]c3cc(Br)ccc23)=Nc2ccccc21", "Potency": "20.9 µM (active)"}, {"smiles": "Oc1cc2c(cc1O)C1c3ccc(O)c(O)c3OCC1(O)C2", "note": "(stereo not given)", "viability, % of DMSO control": 125}, {"smiles": "CC(C)C[C@@H](C=O)NC(=O)[C@H](CC(C)C)NC(=O)[C@H](CC(C)C)NC(=O)OCc1ccccc1", "note": "(Cbz-Leu-Leu-Leu-aldehyde)", "Potency": "0.209 µM (active)"}, {"smiles": "C=CC(=O)N1CCc2ccc(-n3c(=O)ccc4cnc5ccc(-c6cnn(C)c6)cc5c43)cc21", "Potency": "4.69 µM (active)"}, {"smiles": "O=C(NC1CC1)c1cccc(-c2ccc3c(NC(=O)C4CC4)n[nH]c3c2)c1", "Potency": "10.5 µM (active)"}, {"smiles": "CN(C)c1ccc(C(=O)NCCCCCCC(=O)NO)cc1", "Potency": "0.935 µM (active)"}, {"smiles": "O=C(C=CC#Cc1cccc(NS(=O)(=O)c2ccccc2)c1)NO", "Potency": "1.87 µM (active)"}, {"smiles": "C=Cc1c(C)c2cc3nc(cc4[nH]c(cc5nc(cc1[nH]2)C(C)=C5CCC(=O)O)c(CCC(=O)OC)c4C)[C@@]1(C)C3=CC=C(C(=O)OC)[C@H]1C(=O)OC", "Potency": "0.743 µM (active)"}, {"smiles": "CCN(C(=O)c1c(O)c2c(Cl)cccc2n(C)c1=O)c1ccccc1", "viability, % of DMSO control": 161}, {"smiles": "CCCNC(=O)[C@H]1O[C@H]1C(=O)N[C@H](C(=O)N1CCC[C@@H]1C(=O)OC)C(C)CC", "note": "(stereo not given in full)", "Potency": "7.43 µM (active)"}, {"smiles": "CCC[C@@H](C=O)NC(=O)[C@H](CC(C)C)NC(=O)[C@H](CC(C)C)NC(=O)OCc1ccccc1", "note": "(Cbz-Leu-Leu-[Nva]-aldehyde)", "Potency": "0.662 µM (active)"}, {"smiles": "CCc1cnn2c(NCc3ccc[n+]([O-])c3)cc(N3CCCC[C@@H]3CCO)nc12", "Potency": "0.0296 µM (active)"}, {"smiles": "Cc1cn([C@@H]2O[C@H](CO)[C@@H](O)[C@H]2F)c(=O)[nH]c1=O", "viability, % of DMSO control": 127}, {"smiles": "COc1ccc(C[C@@H](C)[C@@H](C)Cc2ccc(OC)c(OC)c2)cc1OC", "Potency": "0.332 µM (active)"}, {"smiles": "COc1ccnc2[nH]cc(C(=O)C(=O)N3CCN(C(=O)c4ccccc4)C[C@@H]3C)c12", "viability, % of DMSO control": 115}, {"smiles": "CCNC(=O)c1cc2c(-c3cc(OCCN4CCCC4)c(Cl)cc3Cl)nc(N)nc2s1", "Potency": "1.87 µM (active)"}, {"smiles": "Cc1cc(-c2nnc3n2CCCCC3)c(C)n1-c1ccccc1", "viability, % of DMSO control": 105}]}]}
